hDAT+cocaine = modulates human dopamine transporter uptake under cocaine; 1.3% of 110,000 active; LLC-PK1 hDAT cells, [14C]-dopamine uptake with cocaine IC80; actives deviate in either direction; AID 449768; B-score at 10 µM;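 active = Z score or B-score, a plate-position-corrected score, falls beyond the plate's 99.7% confidence bounds, in either direction; inactive = both scores lie inside the 99.7% bounds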;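 also: scored against the spread of the other compound wells on the same plate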
ERb coact inh = ER-beta (human) coactivator binding inhibition; Q92731; TR-FRET ER-beta LBD / SRC1-Cy5 peptide binding; receptor agonist-loaded with 1 µM estradiol; inhibition, % at 25.6 µM; 1.3% of 86,000 active;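 active = compounds whose percent inhibition of the receptor-coactivator binding signal exceeds about 50% in the single-dose screen, limit read from the data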;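 also: 0% = receptor plus peptide wells without compound and 100% = peptide-only wells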
MT1-MMP txn act = MT1-MMP promoter transcription activation | HT1080 MT1-MMP promoter luciferase reporter, luminescence, overnight; stronger effect = higher value | activation factor at 10 µM | 0.16% of 86,000 active | AID 750;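 active = activation factor of at least 2 for MT1-MMP transcription at 10 µM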
ERa SRC1 inh = ER-alpha (human) coactivator binding inhibition; P03372; TR-FRET ER-alpha LBD / SRC-1 peptide, estradiol-bound; inhibition, % at 25.6 µM; 1.7% of 86,000 active; AID 629; in the data active = inhibition above about 50%;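 also: 0% = receptor plus peptide control and 100% = peptide only without receptor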
Target sequence (P03372 whole entry, looked up, the tested form may be a part): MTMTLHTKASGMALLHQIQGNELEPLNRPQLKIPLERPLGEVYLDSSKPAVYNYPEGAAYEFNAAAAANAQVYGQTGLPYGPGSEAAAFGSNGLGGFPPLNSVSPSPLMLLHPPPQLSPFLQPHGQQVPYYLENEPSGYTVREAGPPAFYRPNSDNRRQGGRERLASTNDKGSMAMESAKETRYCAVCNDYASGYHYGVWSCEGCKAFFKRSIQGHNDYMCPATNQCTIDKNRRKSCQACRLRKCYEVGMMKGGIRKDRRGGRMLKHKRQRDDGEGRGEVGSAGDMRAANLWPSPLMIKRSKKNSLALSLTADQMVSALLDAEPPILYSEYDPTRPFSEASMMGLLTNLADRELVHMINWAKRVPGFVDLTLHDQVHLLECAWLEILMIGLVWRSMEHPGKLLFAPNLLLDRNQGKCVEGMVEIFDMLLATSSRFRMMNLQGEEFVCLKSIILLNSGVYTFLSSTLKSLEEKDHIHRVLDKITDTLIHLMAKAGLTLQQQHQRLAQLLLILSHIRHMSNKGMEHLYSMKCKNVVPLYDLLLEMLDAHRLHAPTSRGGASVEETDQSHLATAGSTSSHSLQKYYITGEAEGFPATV
ERa coact pot = enhances coactivator binding to human estrogen receptor alpha | P03372 | TR-FRET ERalpha-LBD/SRC-Cy5 coactivator binding, 2 h; 100 = basal binding, no effect | coactivator binding (% of control), % at 25.6 µM | 1.3% of 86,000 active; in the data active = activity above about 200%;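 also: binding measured in presence of low estradiol as agonist stimulus; 0% = peptide alone without receptor and 100% = receptor with peptide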
An asterisk follows results filed as active; . = no result shown; [ ] = another dose, or the depositor's remark. This is a sample that favours compounds with a hit; in the whole collection about 3.8% have one here.

SMILES | hDAT+cocaine | ERb coact inh | MT1-MMP txn act | ERa SRC1 inh | ERa coact pot
O=C1c2cccc3c(O)ccc(c23)C(=O)N1Cc1ccccc1 | -0.192 | . | . | . | .
COc1cccc(NC(=O)CN2CCN(c3ccc(F)cc3)CC2)c1 | -2.46* | -3.0 | 1.1 | 2.5 | 121.0
O=S1(=O)c2ccccc2C(CCO)N1Cc1ccccc1 (stereo not drawn) | -0.601 | . | . | . | .
COCCCn1c(SCC(=O)Nc2ccc(NC(=O)c3ccco3)c(OC)c2)nc2ccccc2c1=O | 0.664 | 45.7 | 0.9 | 44.0 | 213.0*[fluorescence artefact?]
Cc1c(CNC(=O)c2cnn3c2NC(c2ccc(Br)cc2)CC3C(F)(F)F)cnn1C (stereo not drawn) | 3.13* | 2.3 | 1 | -0.2 | 102.1
O=C(NC1CCCCC1)C(c1ccccc1)N1CCc2ccccc21 (stereo not drawn) | . | -1.5 | . | 99.0*[fluorescence artefact?] | 95.3
COc1nc(-c2ccccc2)ccc1-c1noc(-c2cccnc2)n1 | 0.251 | 14.4 | 1.4 | 29.1 | 487.2*[fluorescence artefact?]
Nn1c(=O)c2ccccc2n2c(SCc3ccc(C(F)(F)F)cc3)nnc12 | 1.26 | . | . | . | .
COc1ccc(NC(=O)Cn2c(-c3ccccc3)cn(-c3ccc(C)cc3)c2=O)cc1 | 0.0296 | 4.2 | . | 4.9 | 200.9*
CCc1nc(SCC(=O)Nc2nccs2)c2oc3ccccc3c2n1 | . | 42.4 | 1.1 | 56.2*[fluorescence artefact?] | 138.0
COc1ccc(Cl)cc1-c1nc(-c2ccncc2)no1 | -1.07 | 33.7 | 1.3 | 29.7 | 268.4*
CC(=O)N1CCN(c2ccccc2NC(=O)c2cc(Br)ccc2Cl)CC1 | 1.52 | -0.9 | 1.1 | 2.8 | 64.5
Cn1c(C(=O)OC(C(=O)NC2CCCC2)c2ccncc2)cc2sccc21 (stereo not drawn) | -0.0135 | 24.6 | 0.9 | 18.3 | 90.0
CSC(=NC1CCCCC1)NS(=O)(=O)c1ccccc1 | -0.795 | -1.6 | 1.1 | 0.8 | 108.3
CC(=O)c1c(C)nc(-c2ccc3c(c2)OCO3)n1O | -0.0509 | 1.4 | 1 | -5.4 | 667.1*[fluorescence artefact?]
COc1c(Cl)cc(Cl)cc1C(=O)Nc1ccccc1N1CCN(C(C)=O)CC1 | . | 12.9 | 1.1 | -12.8 | 111.6
COc1ccc(OC)c(NC(=O)C2CCN(Cc3cnn(-c4ccccc4)c3-n3cccc3)CC2)c1 | -0.196 | -8.7 | 1 | -3.8 | 214.5*
COC(=O)N1CC=CC1(C)C(=O)NCc1ccc(C)o1 (stereo not drawn) | . | . | 1 | . | .
O=C(NCCc1c[nH]c2ccccc12)[C@H]1C[C@@H]1[C@H](NP(=O)(c1ccccc1)c1ccccc1)c1ccccc1 | . | . | 1 | . | .
CN(C)c1ccc(NC(=O)CN2CCN(CC(=O)Nc3ccc(F)cc3)CC2)cc1 | -0.0719 | 54.1*[fluorescence artefact?] | 1.2 | 16.3 | 64.1
COc1ccc(-c2ccc(-c3noc(-c4cccs4)n3)c(OC)n2)cc1 | -0.245 | 28.8 | 1.1 | 37.4 | 473.7*
CN1CCc2c(sc3c2c(=O)n(-c2ccccc2)c2n[nH]c(=S)n32)C1 | -1.25 | . | . | . | .
Cc1nc(Cl)c(C(=O)NC(=O)Nc2cccc(C(F)(F)F)c2)c(C)c1[N+](=O)[O-] | -0.875 | -8.3 | 1.2 | -9.3 | 119.2
O=C(CSc1ncnc2c1oc1ccccc12)NCC1CCCO1 (stereo not drawn) | 0.00601 | -28.6 | 1.3 | -14.0 | 109.0
COc1ccc(C2CC(c3c(-c4ccccc4)c4cc(Cl)ccc4[nH]c3=O)=NN2S(C)(=O)=O)cc1OC (stereo not drawn) | 0.157 | 42.9 | 1.1 | 68.8* | 130.8
COc1ccc(Cn2c(C)nc3c(c2=O)c2nc4ccccc4nc2n3Cc2ccco2)cc1 | . | . | 1 | . | .
NC(=O)SC/C(=N\S(=O)(=O)c1ccccc1)Nc1ccccc1 | -0.572 | 97.5*[fluorescence artefact?] | 1.1 | -0.5 | 96.6
CCC(=O)Nc1c(C#N)c2nc3ccccc3nc2n1-c1ccccc1C | 0.482 | 18.5 | 0.9 | 6.6 | 124.2
CCCC(C)C(=O)NCc1ccccc1OC (stereo not drawn) | -0.0342 | 10.8 | 1.2 | -7.3 | 102.7
Clc1ccc(Nc2nc(-c3ccncc3)cs2)cc1 | 0.365 | 44.2 | 1.7 | 76.4* | 117.0
